Source: PubChem (several laboratories)
TWEAK Fn14 block: TWEAK-Fn14 signaling inhibition; TWEAK-stimulated Fn14 reporter cells, luciferase luminescence, 8 h; inhibition, % at 10 µM; 360,000 tested, 2% active; AID 1159606; in the data active = inhibition above about 50%
EBV LMP1 NFkB: Epstein-Barr LMP1 NF-kappaB reporter inhibition. LMP1-induced NF-kappaB luciferase reporter cells, luminescence. 350,000 tested, 0.69% active. inhibition, % at 12.5 µM; in the data active = inhibition above about 41%; inconclusive = no clear call, values can overlap the other calls;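 also: 0% = neutral control wells and 100% = reference inhibitor control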
TROY NFkB inh: TROY signaling inhibition; 360,000 tested, 0.98% active; Q293 LMP1-TROYcd NF-kB luciferase reporter, 4 h; inhibition, % at 10 µM;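 active = compounds whose plate-normalised and pattern-corrected inhibition of the luciferase reporter signal at the single screening dose is 50% or more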
LGR2 inh: Drosophila LGR2 receptor signaling inhibition; HEK293 LGR2, CRE-luciferase, bursicon-stimulated, 4 h; inhibition, % at 9.99 µM; 380,000 tested, 0.35% active; AID 720647;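 active = drop in luminescence signal, shown as inhibition above about 50% in the replicate tests, limit read from the data, passing the limit was not always enough; inconclusive = probably only some replicates passing the limit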;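 also: agonist challenge used bursicon conditioned medium at about half maximal strength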
EWS-Fli block: inhibitors of EWS/Fli oncoprotein transcriptional activity; inhibition, % at 12.6 µM; AID 651661; 350,000 tested, 0.67% active; A673 NR0B1-luciferase reporter, viability-normalised;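 active = mean inhibition of at least 50% after viability correction, with every replicate also passing that limit; inconclusive = mean reaches 50% but only one of two replicates passes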;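 also: firefly luciferase signal divided by Alamar Blue viability fluorescence both relative to DMSO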
PAX8 inh HTS: inhibitors of PAX8 transcriptional activity in RMG-I cells; inhibition, % at 12.6 µM; RMG-I TPO-luciferase reporter, SteadyGlo, 24 h; AID 652154; 360,000 tested, 1.2% active;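 active = mean replicate inhibition at least 60% with every replicate also reaching 60%; inconclusive = only one of the two criteria is met; inactive = mean below 60% and not all replicates reaching 60%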;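 also: luciferase light reporting Pax8 driven TPO promoter activity; plate controls were median of neutral control wells for no effect and mitoxantrone controls for full effect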
* = called active by the depositor; ? = inconclusive; / = no result shown. In the library only some 3.1% were active in any assay of this set; here they are far more common.

SMILES	TWEAK Fn14 block	EBV LMP1 NFkB	TROY NFkB inh	LGR2 inh	EWS-Fli block	PAX8 inh HTS
CCCOc1ccc(F)cc1-c1cc(C(=O)Nc2cc(OC)c(OC)c(OC)c2)[nH]n1	64*	/	9	51*	22	36
CCNC(=O)[C@@H]1[C@@H](CO)[C@@H]2Cn3c(ccc(/C=C/c4ccccc4)c3=O)[C@H]1N2C(=O)C1CCCC1	/	/	/	-10	-2	-27
Cc1ccccc1-c1ccc([C@@H]2[C@@H](CO)N3CCCCN(C(=O)NC4CCCC4)C[C@H]23)cc1	/	/	/	-7	21	82*
COc1ccccc1-c1c(C)oc2c(CN3CCN(CCO)CC3)c(O)ccc2c1=O	86*	-1	/	/	/	/
C[C@@H]1CN([C@H](C)CO)S(=O)(=O)c2ccc(C#CC3CCCCC3)cc2O[C@H]1CN(C)Cc1cccnc1	/	/	/	-10	46	/
CCSc1nc(N2CCCCC2)c2c(c1C#N)CCCC2	94*	-3	/	/	/	/
C[C@@H]1CCCCO[C@H](CN(C)C(=O)Nc2ccccc2)[C@H](C)CN([C@H](C)CO)C(=O)c2cc(NC(=O)Nc3ccc(F)cc3)ccc2O1	/	/	/	24	1	-4
Cc1ccc(S(=O)(=O)N2CCN(C(=O)CSc3nccn3C)CC2)cc1	-23	0	60*	1	7	-16
O=C1OC(/C(=C\Nc2ccc(F)cc2F)[N+](=O)[O-])c2ccccc21 (stereo unspecified)	51*	38	0	-2	8	-13
C[C@H](CO)N1C[C@H](C)[C@H](CN(C)S(=O)(=O)c2ccc(Cl)cc2)Oc2ccc(NC(=O)CCC(F)(F)F)cc2CC1=O	/	/	/	24	59*	34
COc1cccc(S(=O)(=O)Nc2ccc3c(c2)OC[C@@H](C)N(C(=O)Cc2cccnc2)C[C@@H](C)[C@@H](OC)CN(C)C3=O)c1	/	/	/	6	4	-8
CS(=O)(=O)c1ccccc1C(=O)Nc1ccc(-c2nc3ccccc3[nH]2)cc1	-19	-10	-68	-37	/	-158
O=C(Cc1ccccn1)NCC[C@H]1CC[C@@H](NC(=O)Nc2ccc(Cl)cc2)[C@@H](CO)O1	/	/	/	12	/	/
O=C(Nc1ccccc1)Nc1ncc([N+](=O)[O-])s1	81*	-10	47	65*	14	85*
C[C@@H]1CN([C@H](C)CO)C(=O)Cc2cc(NS(=O)(=O)c3ccc(Cl)cc3)ccc2O[C@H]1CN(C)S(C)(=O)=O	/	/	/	-11	-1	-9
CCC1(C)Cc2ccccc2-c2nc(SCC(N)=O)[nH]c(=O)c21 (stereo unspecified)	12	-9	53*	-6	5	-7
c1ccc(CNc2nc(NCc3ccccc3)c3sccc3n2)cc1	39	/	58*	-9	18	38
c1ccc(-c2csc(Nc3ccc4c(c3)OCCO4)n2)cc1	45	-100	58*	/	/	-127
O=[N+]([O-])c1ccc(N2CCN(C(=S)NCc3ccc(Cl)cc3)CC2)cc1	64*	29	36	17	14	10
CCS(=O)CCSc1nc2ccccc2s1 (stereo unspecified)	80*	6	60*	/	/	-3
COCCN=c1scc(-c2cc(OC)c(OC)c(OC)c2)n1/N=C/c1c(C)[nH]c2ccccc12	54*	10	20	/	-4	26
COC(=O)c1c(-c2ccc3ccccc3c2)csc1NC(=O)Cc1ccc(OC)c(OC)c1	65*	13	47	/	/	/
C[C@@H]1CCCCO[C@@H](CN(C)C(=O)CCC(F)(F)F)[C@@H](C)CN([C@H](C)CO)C(=O)c2cc(NC(=O)C3CCCCC3)ccc2O1	/	/	/	9	-6	2
NC(=O)[C@H]1[C@@H]2C(=O)O[C@@H](c3ccccc3)[C@@H](c3ccccc3)N2[C@@H](c2ccccc2OCCO)[C@]12C(=O)Nc1ccccc12	/	/	/	/	38	?
Cc1ccc(-c2cnn3c(N4CCOCC4)cc(C)nc23)cc1	85*	-30	73*	10	17	-90
O=C(C[C@@H]1CC[C@H]2[C@@H](COC[C@H](O)CN2Cc2ccc(Cl)cc2)O1)NCCc1ccccc1	/	/	/	7	15	30
COc1ccc2c3c(n(C)c2c1)[C@@H](CO)N(C(=O)c1cnccn1)CC31CCN(C(=O)c2cnccn2)CC1	/	/	/	7	-12	/
C[C@H](CO)N1C[C@H](C)[C@@H](CN(C)C)Oc2ccc(NS(=O)(=O)c3ccc(Cl)cc3)cc2CC1=O	/	/	/	-13	8	7
